Assay outcomes (PubChem BioAssay)
Compounds with a hit are over-represented: about 4.8% of the library has one in this group of screens.
HIF activator = HIF pathway transcriptional activation; U2OS HRE-luciferase reporter, luminescence; normalized: DMSO 0%, desferrioxamine 100%; activation, % at 7.5 µM (by protocol); 300,000 compounds, 0.32% hits; AID 1910;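 active means mean activation of at least 10% of the iron chelator positive control signal, with at least half of replicates also reaching 10%; inconclusive means mean and replicate majority disagree about reaching 10%; inactive means mean and most replicates under 10%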
AI-2 QS modul = modulators of Vibrio harveyi AI-2 quorum sensing system | Vibrio harveyi JMH597 AI-2 luminescence/OD600 ratio, 9 h; hits give low values; strain lacks LuxN and CqsS sensors; 0 = neutral-control median | activity change, % at 7.5 µM | 300,000 compounds, 0.4% hits | AID 2094; in the data active means activity change below about -75%, passing the limit was not always enough; inconclusive means no clear call, values can overlap the other calls;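 further: luminescence divided by OD600 gain over 9 h not by final OD600 alone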
ALR H2O2 inh = inhibitors of human sulfhydryl oxidase ALR | P55789 | purified ALR, DTT oxidation, H2O2 HRP-luminol luminescence | inhibition, % (concentration not given with the values) | 290,000 compounds, 3.8% hits | AID 485317;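 active means mean replicate inhibition above about 79%, with every replicate also reaching it, limit read from the data; inconclusive means only one of the two criteria met; inactive means mean below limit and not every replicate reaching it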
Target sequence (P55789 whole entry, looked up): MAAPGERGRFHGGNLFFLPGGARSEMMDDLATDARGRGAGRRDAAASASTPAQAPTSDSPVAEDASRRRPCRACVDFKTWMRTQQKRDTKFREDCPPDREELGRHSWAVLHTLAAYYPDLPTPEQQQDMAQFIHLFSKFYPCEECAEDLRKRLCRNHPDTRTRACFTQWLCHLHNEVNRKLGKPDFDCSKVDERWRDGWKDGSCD
SUMO Mot1 rescue = blocks SUMOylation pathway, rescuing yeast Mot1-301 growth. growth rescue, % at 18.8 µM. AID 2716. S. cerevisiae Mot1-301 growth rescue, ATP luminescence, 38.5C; percent above DMSO median, 100 means doubled. 320,000 compounds, 1% hits;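 active means every valid replicate shows activation above 250% relative to neutral control wells; inactive means the rest, any valid replicate at or below 250%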;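 further: OY570 slx delta 5 strain wells were the positive control but not used for scaling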
Starred values were filed as active, the others as inactive; ? = inconclusive; · = no result shown.

SMILES	HIF activator	AI-2 QS modul	ALR H2O2 inh	SUMO Mot1 rescue
O=C(N=C1SC2CS(=O)(=O)CC2N1CCc1ccc(F)cc1)C1CCCCC1 (configuration not stated)	-0.4	10.5	-13.9	10.0
CCOC(=O)N1CCC(NC(=O)c2cc(S(=O)(=O)N3CCOCC3)ccc2F)CC1	-0.8	13.2	2.0	-0.5
OCC#CCSc1nnc(-c2ccc(Br)cc2)o1	0.9	24.8	3.9	-3.0
O=C(C1CC1)N1CCN=C1SCc1ccccc1Cl	·	23.5	99.2*	-6.7
COc1ccc(NC(=O)CSc2nnc(Cn3nnc4ccccc43)n2C)cc1	·	·	·	82.8
Cc1ccc(C(=O)Nc2ccc(S(=O)(=O)NCc3ccco3)cc2)cc1	2.3	17.7	-4.3	128.5
CC(C)(C)c1ccc(S(=O)(=O)N2CCN(C(=O)C3=COCCO3)CC2)cc1	·	·	0.5	-15.7
O=Cc1[nH]c2ccccc2c1N(C(=O)CCl)c1ccc([N+](=O)[O-])cc1	0.9	25.6	98.7*	-4.9
Cc1ccc(OCC(=O)NCc2ccccn2)cc1	-0.2	13.8	-0.6	3.0
Cc1ccc(-c2nc(CS(=O)CC(=O)NCc3ccc(F)cc3)c(C)o2)cc1 (configuration not stated)	0.7	16.8	98.8*	-1.1
Cc1oc(-c2ccc(Cl)cc2)nc1CS(=O)CC(=O)NCCN1CCCC1 (configuration not stated)	-0.3	8.3	99.0*	27.5
COC(=O)Sc1nnc(-c2ccc(Br)cc2)o1	-0.3	13.3	97.7*	19.3
N=C(N)SCCc1cccc(CCSC(=N)N)c1	0.1	22.5	97.9*	-1.4
Cc1ccc(-n2[nH]c(C)c(C=Nc3ccc4[nH]c(=O)[nH]c4c3)c2=O)cc1C	0.6	11.3	92.5*	-15.8
CCN(CCCNC(=O)COc1cc(=O)n(C)c2ccccc12)c1ccccc1	0.1	11.7	98.1*	5.0
CN(C)S(=O)(=O)c1ccc2nc(NC(=O)c3cccs3)sc2c1	0.9	15.5	86.4*	-14.8
Cc1cc(OCC(=O)C(C)(C)C)c2c(-c3ccccc3)cc(=O)oc2c1	0.1	19.1	-6.8	297.0*
COc1ccc(OC)c(Cc2nnc(CCC(=O)NC3CCCCC3)o2)c1	0.8	7.9	-7.5	-11.0
COc1ccc(S(=O)(=O)N2CCN(c3ccccc3OC)CC2)cc1C(=O)N1CCCCC1	0.1	15.7	6.0	18.0
O=C(NCCc1c[nH]c2ccccc12)c1ccc(Br)o1	·	·	6.2	-4.1
O=C(O)CCc1ccc(-c2ccc(Cl)cc2)o1	0.0	42.6	97.4*	-9.5
CC[C@@H]1[C@H]2CCCC(=O)N3CC[C@@H](C[C@@H]1Nc1ccccc1)[C@@H]23	0.8	4.1	98.8*	9.4
CCOC(=O)c1ccc(NC(=O)CSCc2ccco2)cc1	0.5	45.9	99.6*	115.1
COc1nccc(C(F)(F)F)c1C(=O)NC(=O)Nc1ccccc1	139.6*	10.5	·	0.3
CC(=O)Nc1ccc(S[C@@H](CCN2CC[C@H](C(C)(C)C)CCC2=O)c2ccccc2)cc1	·	·	97.1*	18.1
SMILES	HIF activator	AI-2 QS modul	ALR H2O2 inh	SUMO Mot1 rescue
Cc1nn(CC(=O)NNC(=S)Nc2ccccc2)c(C)c1[N+](=O)[O-]	-0.8	22.9	79.8*	-2.0
CCOc1ccc(C(=O)N(Cc2ccccc2)c2cccc(C)c2)cc1OC	-0.6	29.0	-1.3	235.9
CCOC(=S)SCC(=O)Nc1nc(-c2ccccc2)cs1	-0.7	20.5	99.1*	40.1
CC1CCN(Cc2nnnn2CCCC(=O)NCCc2cnn(C)c2)CC1	67.0*	11.3	0.6	-1.1
CC(C)n1cc(CNC(=O)C2CCC(=O)N(Cc3ccccc3F)C2)cn1 (configuration not stated)	0.0	21.4	3.5	323.7*
COc1ccc(S(=O)(=O)Nc2c(C)n(C)n(-c3ccccc3)c2=O)cc1C(=O)O	-19.0	32.9	8.8	273.8*
COc1cc(/C=N/NC(=O)CCOc2ccccc2C)cc(Br)c1O	-0.7	10.7	96.6*	34.9
CCOc1ccc(S(=O)(=O)N(CC)CC(=O)NCc2ccccn2)cc1C	-0.5	-12.9	-4.5	4.9
CC(=O)N1CCN=C1SCc1ccccc1Cl	·	17.9	100.8*	-13.0
CC(CC(=O)NNC(=O)c1ccncc1)c1ccccc1 (configuration not stated)	-10.9	-20.9	-0.7	-7.7
O=C1CN(c2ccccc2)C(=O)N1	47.8*	25.7	·	7.7
CCC(=O)N(C)/C=C1\Sc2ccccc2C1=O	0.0	5.2	-4.5	121.0
COc1cc2c(cc1OC)CN(C(=O)CSc1ccccc1C)CC2	·	·	-10.4	-19.1
O=C1CN(C(=O)COC(=O)CCC(=O)c2ccc(F)cc2)c2ccccc2N1	·	·	-2.0	0.6
O=C(NC(=S)NNC(=O)c1ccc(Cl)cc1Cl)c1cccnc1	1.2	79.5	·	·
O=C(O)C(c1ccccc1)N1C(=O)/C(=C\c2ccc(O)c(O)c2)SC1=S (configuration not stated)	0.1	0.6	99.0*	5.0
O=C(O)c1cccnc1SCc1ccccc1Cl	108.1*	39.3	6.2	·
O=C(NCc1ccccc1)/C(=C/c1ccco1)NC(=O)c1ccco1	0.5	3.9	93.2*	3.1
c1ccc(-c2nc(-c3ccco3)n3ccccc23)cc1	-0.2	5.8	93.8*	39.2
CCCCN(C(=O)CSc1nc2ccccc2s1)c1c(N)n(CCCC)c(=O)[nH]c1=O	·	·	98.9*	11.9
COc1ccccc1N1C(=O)C2C(c3ccc(F)cc3)NN(C(=O)c3ccc(C)cc3)C2C1=O (configuration not stated)	-0.1	12.6	-4.6	410.0
COc1ccccc1C(=O)Nc1nnc(S(=O)(=O)N2CCCCCC2)s1	0.2	9.3	-1.4	336.7*
O=C(c1cn(-c2ccccc2)nc1-c1cccs1)N1CCN(c2ccccc2)CC1	2.4	2.8	-7.2	-11.7
CN1C(C(=O)N2CCc3ccccc3C2)=CC(c2ccc(F)cc2)=NS1(=O)=O	-0.1	2.3	2.6	4.5
N#CCCN(C(=O)COC(=O)CCc1nc2ccccc2c(=O)[nH]1)c1ccc(F)cc1	·	·	1.7	24.1
CCC(C)c1ccc(O)c(NC(=O)c2cncc(Br)c2)c1 (configuration not stated)	0.5	-85.1*	5.2	-7.9
O=C(NCC1CCCO1)C(=O)N/N=C/c1cc(Cl)ccc1O (configuration not stated)	0.1	-89.5*	0.2	-5.7
Cc1ccc(S(=O)(=O)Nc2nc3ccccc3nc2N2CCOCC2)cc1	·	·	1.6	45.5
COc1ccc(S(=O)(=O)N2CCCC2CNC(=O)C(=O)NCc2ccccc2Cl)cc1 (configuration not stated)	0.3	23.9	0.8	16.4
C/C(=N\NC(=O)COc1cccc(Br)c1)c1ccc2c(c1)OCCO2	·	·	8.9	19.0
